# Source: the supplement of paper PMC6135742
# Several values for one entry are separate records, joined by “and”; a condition that tells them apart may be missing. Equal values may be shown once. Where a name gives a salt, the structure may show the parent alone. ± gives the standard deviation of the averaged measurements. The full ranking holds about 2,600 compounds; the median of “MBP+ mature oligodendrocyte number relative to DMSO vehicle control” is about -0.34, and the highest 2% start at about 13. The sample holds the highest values, similar compounds and a random draw of the others, so the mix is not that of the screen.
# Test system: jimpy (Plp1 jimpy) mouse iPSC-derived oligodendrocyte progenitor cells
# Assay: MBP+ mature oligodendrocyte number relative to DMSO vehicle control (SDs above negative control mean); higher = more surviving jimpy oligodendrocytes (rescue)
# Conditions: 10 µM; 3 days
# Description: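 Primary phenotypic screen of >3,000 bioactive compounds (Selleck L1700 and Sigma LO1280 libraries) at a single dose of 10 µM. Compounds were added to jimpy (Plp1 mutant) mouse iPSC-derived OPCs at the start of thyroid hormone-induced oligodendrocyte differentiation, one well per compound in 384-well plates. After 3 days cells were stained for MBP, Sox10 and DAPI and imaged with an Operetta system. MBP+ oligodendrocyte number and total cell number were expressed as the number of SDs above the mean of the DMSO negative control on the same plate (n=16 control wells per plate). Hits were defined as >=4 SD for oligodendrocytes and >=2 SD for total cells.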
row,Structure (SMILES),MBP+ mature oligodendrocyte number
1,O=C1Cc2cc(CCN3CCN(c4nsc5ccccc45)CC3)c(Cl)cc2N1 [Ziprasidone hydrochloride monohydrate],11.7
2,O=C1CCc2ccc(OCCCCN3CCN(c4cccc(Cl)c4Cl)CC3)cc2N1 [Aripiprazole],5.11
3,O=C1Cc2cc(CCN3CCN(c4nsc5ccccc45)CC3)c(Cl)cc2N1 [Ziprasidone HCl],21.9
4,COc1ccc(-c2oc3c(CC=C(C)C)c(O)cc(O)c3c(=O)c2O)cc1 [Icaritin],-3.18
5,COc1cc(N2CCC(N3CCN(C)CC3)CC2)ccc1Nc1ncc(Cl)c(Nc2ccccc2S(=O)(=O)C(C)C)n1,< -6.7
6,Cn1cnc2c(NCc3ccccc3)nc(NCCO)nc21 [Olomoucine],1.83
7,CC(C)NCC(O)c1ccc(O)c(O)c1 (racemic) [(±)-Isoproterenol hydrochloride],0.225
8,Nc1cc2c(ncn2CCOCP(=O)(O)O)c(=O)[nH]1 [PMEG hydrate],-1.5
9,O.O=[Si]=O.O=[Si]=O.O=[Si]=O.O=[Si]=O.[O]=[Mg].[O]=[Mg].[O]=[Mg],-1.01
10,NC(N)=N/N=C/c1ccccc1Cl [Sephin-1],1.29
11,CCC(C)(C)c1ccc(CC(C)CN2C[C@@H](C)O[C@@H](C)C2)cc1 (stereo partly specified) [Amorolfine HCl],28.8
12,Fc1ccc2[nH]c(CN3CCN(c4ccccn4)CC3)cc2c1,-1.89
13,O=C(O)CCCCC1CCSS1 (racemic) [(±)-alpha-Lipoic Acid],-1.6
14,O=C(O)Cc1cccc(OCCCN(Cc2cccc(C(F)(F)F)c2Cl)CC(c2ccccc2)c2ccccc2)c1,24.5
15,CN(CCCOc1ccc(Cc2ccccc2)cc1)CCC(=O)O,0.896
16,CC1(C)CCC2=C(O1)c1ccccc1C(=O)C2=O [beta-Lapachone],< -3.97
17,CC1(C)CCC2=C(O1)c1ccccc1C(=O)C2=O [Beta-Lapachone],-6.18
18,CC(C)(Oc1ccc(Cl)cc1)C(=O)O [Clofibric Acid],2.94
19,CC(C)(C)C(=O)C(Oc1ccc(Cl)cc1)n1ccnc1 (stereo unspecified) [Climbazole],38.6
20,CCOC(=O)C(C)(C)Oc1ccc(Cl)cc1 [Clofibrate],0.667
21,C[C@H](CCC(=O)NCCS(=O)(=O)O)[C@H]1CC[C@H]2[C@@H]3[C@H](O)C[C@@H]4C[C@H](O)CC[C@]4(C)[C@H]3C[C@H](O)[C@]12C [Sodium Taurocholate hydrate],-0.433
22,CCN(c1cc(-c2ccc(CN3CCOCC3)cc2)cc(C(=O)NCc2c(C)cc(C)[nH]c2=O)c1C)C1CCOCC1,8.01
23,Cc1cc(C)c(CNC(=O)c2cc(-c3ccc(CN4CCOCC4)cc3)cc3c2cnn3C2CCCC2)c(=O)[nH]1,30.2
24,CCCc1cc(C)[nH]c(=O)c1CNC(=O)c1cc(-c2ccc(N3CCN(C(C)C)CC3)nc2)cc2c1cnn2C(C)C,< -6.35
25,CCc1cc2c(cc1N1CCC(N3CCOCC3)CC1)C(C)(C)c1[nH]c3cc(C#N)ccc3c1C2=O,-2.2
26,NC(=O)[C@@H](CCC(F)(F)F)N(Cc1ccc(-c2ncon2)cc1F)S(=O)(=O)c1ccc(Cl)cc1,4.21

row,Structure (SMILES),MBP+ mature oligodendrocyte number
1,CCn1c(=O)c2c(nc(/C=C/c3ccc(OC)c(OC)c3)n2C)n(CC)c1=O [Istradefylline],-4.18
2,Cn1cc(/C=C2\C(=O)Nc3cccnc32)c2ccccc21,-3.63
3,Cn1cc(C2=C(c3ccc(Cl)cc3Cl)C(=O)NC2=O)c2ccccc21,22.4 and 12.6
4,Cn1cc(C2=C(c3cn(CCCSC(=N)N)c4ccccc34)C(=O)NC2=O)c2ccccc21 [Ro 31-8220 Mesylate],-5.25
5,Cc1[nH]c2ccccc2c1CCNCc1ccc(/C=C/C(=O)NO)cc1 [Panobinostat (LBH589)],< -6.7
6,CN(CC[C@@H](Oc1ccc(C(F)(F)F)cc1)c1ccccc1)CC(=O)[O-].[Li+],0.588
7,Clc1ccc(COC(Cn2ccnc2)c2ccc(Cl)cc2Cl)c(Cl)c1 (stereo unspecified) [Miconazole],-1.9
8,Clc1ccc(COC(Cn2ccnc2)c2ccc(Cl)cc2Cl)c(Cl)c1 (stereo unspecified) [Miconazole Nitrate],-3.62
9,Clc1ccc(C(Cn2ccnc2)OCc2c(Cl)cccc2Cl)c(Cl)c1 (stereo unspecified) [Isoconazole nitrate],22.9
10,Clc1ccc(COC(Cn2ccnc2)c2ccc(Cl)cc2Cl)cc1 (stereo unspecified) [Econazole nitrate],5.37
11,COc1ccc(C2(CNC(=O)c3ccc(NC(=O)c4ccco4)cc3)CCOCC2)cc1,-2.6
12,CC(Cc1ccc(O)c(O)c1)(NN)C(=O)O (stereo not drawn) [S-(-)-Carbidopa],-1.01
13,Cc1nccn1CC1CCc2c(c3ccccc3n2C)C1=O (stereo unspecified) [Ondansetron HCl],12.8
14,Nc1cc(Cl)c(NC2=NCCN2)c(Cl)c1 [p-Aminoclonidine hydrochloride],-0.786
15,CNC(=O)CN(CCN(CCN(CC(=O)[O-])CC(=O)NC)CC(=O)[O-])CC(=O)[O-].[Gd+3] [Gadodiamide],< -5.15
16,C#C[C@]1(O)CC[C@H]2[C@@H]3CCC4=CC(=O)CC[C@@H]4[C@H]3CC[C@@]21C [Norethindrone],6.57
17,C#C[C@]1(O)CC[C@H]2[C@@H]3CCc4cc(O)ccc4[C@H]3CC[C@@]21C [Ethinyl Estradiol],0.433
18,C#C[C@]1(O)CC[C@H]2[C@@H]3CCc4cc(OC)ccc4[C@H]3CC[C@@]21C [Mestranol],12.8
19,O=C(Nc1ccc2c(c1)CCN(Cc1ncn[nH]1)C2)c1ccccc1-c1ccc(C(F)(F)F)cc1,2
20,c1ccc2c(c1)CCC[C@H]2Nc1nc2ccccc2[nH]1 [NS8593 hydrochloride],-0.125
21,NC(=O)NO [Hydroxyurea],0.603 ± 0.14
22,CO[C@H]1C[C@@H]2CC[C@@H](C)[C@@](O)(O2)C(=O)C(=O)N2CCCC[C@H]2C(=O)O[C@H]([C@H](C)C[C@@H]2CC[C@@H](O)[C@H](OC)C2)CC(=O)[C@H](C)/C=C(\C)[C@@H](O)[C@@H](OC)C(=O)[C@H](C)C[C@H](C)/C=C/C=C/C=C/1C [Rapamycin (Sirolimus)],-5.74
23,Cc1ccc(F)c(NC(=O)Nc2ccc(-c3cccc4[nH]nc(N)c34)cc2)c1 [Linifanib (ABT-869)],-5.74
24,COc1ccc(Cl)cc1NC(=O)Nc1cc(C)nc2ccccc12,-4.52
25,Cc1cc(NC(=O)Nc2ccc(N(C)C)cc2)c2cc(F)cc(F)c2n1,29.4
